Laboratory results published in PubChem BioAssay (Tox21).
Results filed as inconclusive are left out. Active and inactive are the calls of the source. Unless noted, calls follow the shape of the dose curve; as a rule, active = well fitted cell-killing curve with a large enough effect in the repeat runs; inconclusive = weak or mixed curves, or effect the other way; inactive = no such curve, though single readings can be large or run the other way.

Assay: qHTS assay to identify small molecule agonists of the endoplasmic reticulum stress response signaling pathway - cell viability counter screen (AID 1159517; calls by dose curve;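 also: HeLa cells carrying an ER stress response element beta-lactamase reporter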)
Conditions: ESRE-bla HeLa viability, CellTiter-Glo luminescence, 5 h; series mostly up to 61 µM; activity change, negative = cytotoxicity: at the top concentration
Outline: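 Steps: seed 1,500 ESRE-bla HeLa cells per well; incubate overnight at 37 C, 5% CO2; add compounds in DMSO for 5 hr; run FRET substrate 2 hr RT; add CellTiter-Glo, wait 30 min, read luminescence.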
% is scaled to controls: 0 for no effect and ±100 for the full control effect.
Also: nearly all actives have a fitted effect of over 50% in size.

| Structure (SMILES) | activity change, negative = cytotoxicity |
| --- | --- |
| CC(=O)[C@H]1CC[C@H]2[C@@H]3CCC4=CC(=O)CC[C@]4(C)[C@H]3CC[C@]12C | -11% (inactive) |
| COc1cc2nc(N3CCN(C(=O)c4ccco4)CC3)nc(N)c2cc1OC | 0.405% [at 28.5 µM] (inactive) |
| [Cu+] | 2.34% (inactive) |
| Cc1ccc(O)c(O)c1 | -25.6% (inactive) |
| O=[N+]([O-])c1ccc(O)cc1C(F)(F)F | -14.5% (inactive) |
| O=c1[nH]c2ccccc2n1CCCN1CCN(C(c2ccccc2)c2ccccc2)CC1 | -0.696% (inactive) |
| c1ccc(C(O[C@@H]2CCCN(CCc3ccc4c(c3)OCO4)C2)c2ccccc2)cc1 | -6.19% (inactive) |
| CCO[C@@H]1O[C@H](C(COCc2ccccc2)OCc2ccccc2)[C@H](OCc2ccccc2)[C@H]1O (stereo partly drawn) | -1.67% (inactive) |
| CCCc1ccc(OCC(=O)N2CCN(C(=O)COc3ccc(CCC)cc3OC)CC2)c(OC)c1 | 0.562% (inactive) |
| COC1=C(OC)C(=O)C(CCCCCCCCCCO)=C(C)C1=O | -1.47% (inactive) |
| CCCCN(CCCC)CC(O)c1cc(Cl)cc2c1-c1ccc(Cl)cc1/C2=C/c1ccc(Cl)cc1 (stereo not drawn) | -1.2% (inactive) |
| COc1ccc(-c2coc3cc(O)ccc3c2=O)cc1 | -7.89% (inactive) |
| Oc1cc(Cl)cc(Cl)c1Cl | -0.313% [at 78.8 µM] (inactive) |
| C/C=C/C=C/COC(=O)C(C)C | 1.99% (inactive) |
| CC(C)=CCC1=C(O)c2ccccc2C(=O)C1=O | -4.2% (inactive) |
| OC12N=C(c3ccccc3)SC1Cc1cc(Cl)ccc12 (stereo not drawn) | 0% (inactive) |

Assay: qHTS assay to identify small molecule antagonists of the retinoid-related orphan receptor gamma (ROR-gamma) signaling pathway - cell viability counter screen (AID 1159520)
Conditions: Tet-on RORgamma CHO cells viability, ATP luminescence, 16 h; series mostly up to 92.4 µM; activity, negative = cytotoxicity: at the top concentration
Outline: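 Tet-on ROR gamma CHO cells were given compounds for 2 hr, then doxycycline hyclate at 1 uM final, and incubated 16 hr at 37 C. Viability was measured as ATP content by CellTiter-Glo luminescence.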

| Structure (SMILES) | activity, negative = cytotoxicity | Potency |
| --- | --- | --- |
| COC(=O)c1ccccc1OC | 0.225% (inactive) | – |
| c1cnccn1 | 5.12% (inactive) | – |
| O=[N+]([O-])c1ccc(F)c(Cl)c1 | -2.61% (inactive) | – |
| CCCC[P+](C)(CCCC)CCCC | -3.21% (inactive) | – |
| Cc1nc2n(c(=O)c1CCN1CCC(c3noc4cc(F)ccc34)CC1)CCCC2 | -0.569% [at 42.5 µM] (inactive) | – |
| O[C@@H]([C@H](O)[C@H](O)CBr)[C@H](O)CBr | 6.31% (inactive) | – |
| O=C(O)c1ccc2cc(C(=O)O)ccc2c1 | 12.6% (inactive) | – |
| CCCCCCOC(=O)C(C)CC (stereo not drawn) | 0.341% (inactive) | – |
| C=Cc1cccc(C)c1 | – | inactive |
| O=C(/C=C/c1ccc(O)c(O)c1)O[C@@H](C(=O)O)[C@@H](OC(=O)/C=C/c1ccc(O)c(O)c1)C(=O)O | 0.0694% (inactive) | – |
| CCc1cccc(CC)c1NC(=O)CN(CC(=O)O)CC(=O)O | -0.351% [at 42.5 µM] (inactive) | – |
| CCCCCCCC | 8.24% (inactive) | – |
| CC(C)CCOC(=O)/C=C/c1ccccc1 | 5.14% (inactive) | – |
| Cc1ccc(-c2ccccc2)cc1 | -6.87% (inactive) | – |
| CCCCCCCCCCOC(=O)c1ccccc1C(=O)OCCCCCCCC | 6.69% (inactive) | – |
| C=CC(C)(CCC=C(C)C)OC=O (stereo not drawn) | -5.39% (inactive) | – |
| CC(CO)Oc1ccccc1 (stereo not drawn) | 9.31% (inactive) | – |
| O=C(O)c1cc(=O)c2ccccc2o1 | 0.379% [at 42.5 µM] (inactive) | – |
| CC(=O)c1ccc(C(C)=O)cc1 | 0.234% (inactive) | – |
| CC[N+](CC)(CC)CCOC(=O)C(C1CCCC1)C1CCCC1 | 3.15% [at 42.5 µM] (inactive) | – |
| CC(C)(C)CC(C)(C)c1ccc(Nc2ccc(C(C)(C)CC(C)(C)C)cc2)cc1 | -0.0922% [at 8.39 µM] (inactive) | – |
| NC(=O)c1cccc([N+](=O)[O-])c1 | -16.3% (inactive) | – |
